Out of some 300,000 compounds screened, about 1,200 (0.4%) were called active. Not shown: some 3% with an inconclusive outcome. Calls follow the shape of the dose curve; as a rule, active = well fitted inhibition curve with a large enough effect; inconclusive = small, poorly fitted or top-dose-only effect, or another doubt; inactive = no such curve, though single readings can be large or run the other way. The list comes from a sample in which actives are over-represented; it also holds similar structures and randomly drawn compounds.
Each compound was assayed against Lysosomal alpha-glucosidase (Homo sapiens) (UniProt P10253) (assay: qHTS Assay for Inhibitors and Activators of Human alpha-Glucosidase Cleavage of Glycogen). Conditions: recombinant GAA, glycogen substrate, Amplex Red glucose oxidase fluorescence; series mostly up to 76.3 µM; activity change, negative = inhibition: at the top concentration.
Source text: NIH Chemical Genomics Center [NCGC] NIH Molecular Libraries Probe Production Centers Network [MLPCN] MLPCN Grant: R03 MH084841-01 Assay Submitter (PI): Wei Zheng NCGC Assay Overview: Alpha-glucosidase is responsible for the hydrolysis of terminal, non-reducing 1,4-linked alpha-D-glucose residues, which releases alpha-D-glucose. It is a lysosomal hydrolase that is required for the degradation of a small percentage (1-3%) of cellular glycogen in humans. Deficiency of this enzyme results in glycogen-storage disease type II (GSDII), also referred to as Pompe disease, an autosomal recessive disorder. Structurally normal glycogen is accumulated in the lysosomes and cytoplasm in affected patients, primarily in muscle tissues. Excessive glycogen storage within lysosomes may interrupt normal functioning of other organelles and leads to cellular injury. In turn, this leads to enlargement and dysfunction of the entire organ involved (eg: cardiomyopathy and muscle weakness). It has been reported that the improper folding and trafficking of alpha-glucosidase resulting from genetic mutations may account for a significant number of Pompe patients. […] We optimized this alpha-glucosidase assay in 1536-well plate format for identification of novel small molecule inhibitors or activators with structures other than the sugar analogs in order to develop new pharmacological chaperones. Previous assays of alpha-Glucosidase have utilized a non-natural fluorescent substrate to probe enzyme activity. The present assay measures enzyme activity on glycogen using a coupled-assay system to glucose oxidase.
NCGC Assay Protocol Summary: This is an enzyme assay using glycogen from bovine liver (Sigma catalog #: G0885) as the substrate and recombinant human alpha-glucosidase as the enzyme preparation. Upon hydrolysis of the substrate, the glucose product can be detected using the Amplex Red Glucose Oxidase Assay Kit (Invitrogen catalog #: A22189). The product of this reaction can be read with a fluorescence plate reader with an excitation at 573 nm and an emission at 610 nm. Data were normalized to the controls for basal activity (without enzyme) and 100% activity (with enzyme). The AC50 values were determined from concentration-response data modeled with the standard Hill equation. Assay buffer for enzyme reaction: 50 mM citric acid (titrated with potassium phosphate to pH 5.0), 0.01% Tween-20 (pH 5.0 is an optimal condition for this enzyme assay) Assay buffer for Amplex Red reaction: Tris-HCl, pH 7.5 1536-well assay protocol for the alpha-glucosidase assay: (1) Add 2 ul/well alpha-glucosidase enzyme solution (4 nM final) (2) Add 23 nL compounds in DMSO solution. The final titration was 0.7 nM to 77 uM. (3) Add 1 ul of glycogen substrate solution (30 ug) (4) Incubate at 37 C for 40 min (5) Add 2 ul tris-HCl buffer with Amplex Red reagents (6) Incubate 45 min at room temperature. (7) Detect the assay plate in a ViewLux plate reader (PerkinElmer) with Ex=573 nm and Em=610nm. Keywords: Alpha-glucosidase, Pompe Disease, pharmacological chaperone, chaperone therapy, high throughput screening, alpha-glucosidase inhibitor, MLSMR, MLSCN, NIH Roadmap, qHTS and NCGC
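Also: the screen sought inhibitors and activators.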
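For activity change, negative = inhibition in this document: 0% = full enzyme reaction and -100% = no-enzyme basal signal.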
Potency is read from the fitted curve at half-maximal effect.

Activity change, negative = inhibition, inactive:
COC(=O)c1sccc1NC(=S)Nc1ccc(C)cc1 -7.72% [at 76.4 µM]
CCCC(=O)Nc1c(O)c2ccccc2[nH]c1=O -14.1% [at 76.4 µM]
O=C(O)c1[nH]c2ccccc2c1C(c1cccc(O)c1)c1c(C(=O)O)[nH]c2ccccc12 -1.4% [at 76.4 µM]
O=S(=O)(c1ccc(Cl)cc1)c1nnn2c1nc(NC1CCCC1)c1sccc12 -2.29%
Cc1c(Cl)cccc1NC(=O)C1CCCN(C(=O)c2cnn(-c3ccccc3)c2-n2cccc2)C1 (configuration not stated) -16.3%
c1cnn(-c2cc(N3CCOCC3)ncn2)c1 0.521% [at 76.4 µM]
O=C(CN1C(=O)COc2ccc(Cl)cc21)Nc1ccc(N2CCOCC2)cc1 -8.28%
CCC(=O)N1CCc2cc(S(=O)(=O)NC(CC(C)C)C(=O)NCCc3cccc(C)c3)ccc21 (configuration not stated) -7.4%
COc1cccc(NC(=O)CN2C(=O)c3ccccc3Sc3ncccc32)c1 -11.9%
O=C(c1ccc(C(F)(F)F)cc1)N1CCC(c2nc(-c3ccc(S(=O)(=O)N4CCCC4)cc3)no2)CC1 -13.7%
COc1cc(Cl)c(NC(=O)CC(C)S(=O)(=O)c2cc3c(cc2C)NC(=O)CO3)c(OC)c1 (configuration not stated) -5.92%
CCC(C)NC(=O)CSC1=Nc2ccccc2C2=NC(CCC(=O)NCc3ccco3)C(=O)N12 (configuration not stated) 2.88% [at 76.4 µM]
CC(Nc1ccc(-c2nc(-c3ccco3)no2)cc1[N+](=O)[O-])c1ccccc1 (configuration not stated) -6.17%
Nc1ccc(-c2nnc(-c3ccccc3)o2)cc1 -7.39%
CC(=O)c1c(C)n(S(=O)(=O)c2ccc(Cl)cc2)c2ccc(NS(=O)(=O)c3ccc(Cl)cc3)cc12 -15.1%
CCOc1ccc(N(Cc2ccccc2)C(=O)c2nc(S(C)(=O)=O)ncc2Cl)cc1 13.6%
CC(=O)Oc1cccc(N2C(=O)C3CC=C(Cl)CC3C2=O)c1 (configuration not stated) 5.61% [at 76.4 µM]
CC1CCN(c2nc3ccc(C(=O)N4CCN(c5ccccc5)CC4)cc3s2)CC1 -11.9%
CCCOc1ccc(C2c3c(-c4ccccc4O)n[nH]c3C(=O)N2Cc2cccnc2)cc1 (configuration not stated) -14.1%
COc1ccc(Cn2c(=O)n(-c3ccccc3C)c(=O)c3c4c(sc32)CN(C(C)=O)CC4)cc1 -9.25%
Cc1cc(N/N=C/c2ccccc2F)c2ccccc2n1 -19.4% [at 76.4 µM]
Cc1ccc(Nc2nnc(SCc3ccccc3)s2)cc1 4.5% [at 76.4 µM]
CC(CC(=O)N1CCN(c2ccccc2)CC1)c1ccccc1 (configuration not stated) 7.33% [at 76.4 µM]
COc1ccc(NC(=O)N2CCC(Cc3ccccc3)CC2)cc1 17.3% [at 76.4 µM]
Cc1ccc(Nc2c(-c3ccc(C)s3)nc3ccccn23)cc1 -17.9%
CCS(=O)(=O)N1CCc2cc(C(=O)N3CCN(c4ccccc4OC)CC3)ccc21 -12.8%
COc1ccc(-c2cn3nc(N4CCCC(C(=O)NCCCOC(C)C)C4)sc3n2)cc1 (configuration not stated) 4.17%
COc1ccccc1C(=O)Nc1c(C(=O)N(C)Cc2ccccc2)sc2nc(C)c(Cl)c(C)c12 -19.2%
COC(=O)c1cc2occc2n1Cc1nc(-c2ccc(C)cc2)oc1C -11.8%
CCn1c2ccccc2c2cc(NC(=O)CNC)ccc21 -2.67% [at 76.4 µM]
CN1C(=O)c2cccc3c(N)ccc(c23)C1=O 5.15% [at 76.4 µM]
COc1ccc(N2CCN(S(=O)(=O)c3ccc4c(c3)NC(=O)C(C)C(=O)N4)CC2)cc1 (configuration not stated) 7.77%
CCOc1ccc(CNC(=O)C2CCCN(S(=O)(=O)N(CC)c3ccc(OCC)cc3)C2)cc1 (configuration not stated) -5.42%
CCS(=O)(=O)N1CCc2cc(C(=O)NCc3ccc(OC)cc3)ccc21 14.8%
CCN(CC)c1ccc([N+](=O)[O-])cc1C(=O)O 11.9% [at 76.4 µM]
OCCN(Cc1ccccc1)Cc1ccc(Cl)cc1 7.32% [at 76.4 µM]
CCN(CC)S(=O)(=O)c1nnc(NC(=O)COc2ccccc2Cl)s1 -4.77%
COc1cccc(CC(=O)Nc2nc(-c3ccc(OC)c(OC)c3)cs2)c1 -2.53%
CC(C)S(=O)(=O)c1oc(-c2ccc(F)cc2)nc1S(=O)(=O)c1ccc(F)cc1 -4.7%
COc1cc(OC)nc(NC(=O)CCl)n1 -2.2% [at 76.4 µM]
CCOc1ccc2nc(N3CCCC(C(=O)Nc4cc(C)ccc4C)C3)sc2c1 (configuration not stated) -4.5%

Potency, active:
COc1ccc(N2CCN(S(=O)(=O)c3ccc4c(c3)CC(=O)N4)CC2)cc1 59.8 µM
COc1cccc2c(N/N=C/c3ccco3)cc(C)nc12 8.84 µM
C/C(=N\Nc1nc2ccccc2[nH]1)c1cccs1 25.1 µM
Cc1nc(NNC(=O)c2ccccc2)cc(-c2ccccc2)n1 22.4 µM
C=CC[n+]1c(-c2ccc(C)cc2)csc1NNC(=O)Nc1ccccc1 25.1 µM
Cc1cc2cc3c(N)[nH]nc3nc2cc1C 8.91 µM
CCN1C(=O)c2cccc3c(N)ccc1c23 28.2 µM
COc1ccc(CNC(=O)c2ccc(NC(=O)N3CC4CCCN4c4ccccc43)cc2)cc1 (configuration not stated) 17.8 µM
CCn1c2ccccc2c2cc(NC(=S)N3CCOCC3)ccc21 12.5 µM
CC(C)C1N=C2c3ccccc3N=C(SCC(=O)c3ccc(O)c(O)c3)N2C1=O (configuration not stated) 12.5 µM
COc1ccc(OC)c(Nc2nc(-c3ccc(O)c(O)c3)cs2)c1 28.2 µM

From PubChem BioAssay AID2100 (National Center for Advancing Translational Sciences (NCATS), 2009)
